In PubChem BioAssay AID2517 (National Center for Advancing Translational Sciences (NCATS), 2010):
Screen size: about 350,000 compounds; about 1,200 (0.34%) were called active. Roughly 3% stayed inconclusive and do not appear here. The call rests on the fitted dose curve; in most records, active means well fitted inhibition curve with a large enough effect; inconclusive means small, poorly fitted or top-dose-only effect; inactive means no such curve, though single readings can be large or run the other way. The entries come from a sample that favours actives as a whole.

target: DNA repair nuclease/redox regulator APEX1 (Homo sapiens) (UniProt P27695); experiment: qHTS Assay for Inhibitors of the Human Apurinic/apyrimidinic Endonuclease 1 (APE1); conditions: recombinant APE1, TAMRA/BHQ-2 abasic DNA cleavage fluorescence; activity change, negative = inhibition: at 65.8 µM (top of the series); further: nearly all actives have a fitted effect of over 55% in size;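 on activity change, negative = inhibition: plate controls were vehicle for no effect and reference inhibitor for full effect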
Sequence (P27695 whole entry, looked up): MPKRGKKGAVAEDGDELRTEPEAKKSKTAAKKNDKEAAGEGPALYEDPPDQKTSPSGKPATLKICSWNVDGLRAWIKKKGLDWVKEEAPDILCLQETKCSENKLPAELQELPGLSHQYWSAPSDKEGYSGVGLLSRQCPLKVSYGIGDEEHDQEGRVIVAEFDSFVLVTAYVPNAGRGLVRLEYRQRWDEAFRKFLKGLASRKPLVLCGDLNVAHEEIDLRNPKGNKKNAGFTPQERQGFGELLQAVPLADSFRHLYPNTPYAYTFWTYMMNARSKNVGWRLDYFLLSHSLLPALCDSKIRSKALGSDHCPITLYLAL
Excerpt: The apurinic/apyrimidinic endonuclease APE1 is the primary mammalian enzyme responsible for the removal of abasic (or AP) sites in DNA and functions centrally in the base excision DNA repair (BER) pathway. […] Thus, targeting APE1 could improve the efficacy of current treatment paradigms by promoting selective sensitization or protection of diseased and normal cells, respectively.
Inhibition of APE1 activity was screened by utilizing double-stranded short substrate containing tetrahydrofuran (THF) abasic site labeled with rhodamine-type fluorophore (TAMRA) at the 5'-end and with non-fluorescent Black Hole Quencher-2 (BHQ-2) at the opposing 3'-end. An increase in the fluorescence intensity due to incision of the abasic site by APE1 was used to measure the enzyme activity.
NIH Chemical Genomics Center [NCGC]
NIH Molecular Libraries Probe Centers Network [MLPCN]
Assay Provider: David M. Wilson, III, National Institute on Aging, NIH
Three uL of enzyme solution (0.75 nM APE1 final concentration) was dispensed to 1536-well Greiner black solid bottom plates. […] The plates were incubated for 15 min at room temperature, and then 1 uL of substrate solution (50 nM final concentration of TAMRA/BHQ-2) was added to start the reaction. The plates were immediately transferred into ViewLux High-throughput CCD imager (Perkin-Elmer) in order to measure the reaction progress in kinetic mode (three reads every 60 seconds) using 525 nm excitation and 598 nm emission fluorescence protocol. The fluorescence intensity difference between the third and the first time points was used to compute reaction progress. Results were normalized to buffer only columns and NSC13755 positive controls and negative control DMSO treated wells.
Potency means the concentration at half of the fitted maximal effect.

Activity change, negative = inhibition, inactive:
C=C[C@](C)(O)CCC1C(=C)CCC2[C@@](C)(CO)CCC[C@@]12C (some centres undefined) -0.9%, COCCNc1ncnc2ccc(-c3cccnc3)cc12 -1.42%, COC(=O)C(C(=O)OC)[C@@H](NC=O)c1ccccc1 0.907%, O=C(CCc1n[nH]c(=O)[nH]c1=O)N/N=C/c1ccc(Br)o1 -7.77%, Cc1nn(CC(=O)Nc2ccc3c(c2)OCO3)c(C)c1[N+](=O)[O-] 2.88%, COc1ccccc1NC(=O)CSc1nc2sc3c(c2c(=O)n1-c1ccccc1)CCN(C)C3 34.8%, O=C(CSc1nnc(-c2ccco2)n1-c1ccccc1)NCCc1ccccc1 -4.34%, CC(C)=CCC[C@]1(C)[C@@H](CC=C(C)C)C[C@@]2(CC=C(C)C)C(=O)[C@]1(C(=O)C(C)C)C(=O)C(CC=C(C)C)=C2O -2.28%, CC[C@@]12C=C(/C=C/c3ccccc3)[C@](CC)(C1)[C@H](c1ccccc1)CC2=O 17.2%, COc1ccc(C(=O)N2CCC3(CC2)CCN(c2ccccn2)CC3)cc1 4.46%, CCCCc1nn(-c2ccccc2C(F)(F)F)c(=O)n1Cc1ccc(-c2ccccc2S(=O)(=O)NC(=O)c2sccc2C)cc1 -6.08%, CC(C)C(=O)Nc1c(O)c2ccccc2[nH]c1=O -2.89%, Clc1ccc(CSc2nnc3c(n2)[nH]c2ccccc23)cc1 -0.131%, C[C@H]1COC(=O)[C@H](CC(=O)OC(C)(C)C)C/C=C\C[C@@H](CC(=O)N[C@H](CO)Cc2ccccc2)C(=O)N1 4.54%, CCCCC/C=C\C/C=C\CCCCCCCCCC(N)=O 3.71%, CC[C@H](C)[C@@H](NC(=O)O[C@@H]1C(=O)c2cc(OC)ccc2O[C@H]1c1cccc(OC)c1)C(=O)OC -2.71%, COc1cccc(S(=O)(=O)NCc2ccc(C(=O)NCc3ccccn3)cc2)c1 7.86%, CCCn1c(-c2ccc(F)cc2)nc2c(NC3CCN(Cc4ccccc4)C3)nc(C)nc21 (centres undefined) 7.5%, CN[C@@H]1[C@H](O[C@H]2[C@H](O[C@H]3[C@H](O)[C@@H](O)[C@H](N=C(N)N)[C@@H](O)[C@@H]3N=C(N)N)O[C@@H](C)[C@]2(O)CO)O[C@@H](CO)[C@H](O)[C@H]1O 0.585%, COc1cccc(/C=C2/SC(=S)N(CC(=O)NC3C=CS(=O)(=O)C3)C2=O)c1 (centres undefined) 37.3%, CC/C=C/C/C=C/C/C=C/CCCCCCCC(=O)OCC -3.48%, CCCCS(=O)(=O)N1C2=NC(C(=O)OC)=C(C(=O)OC)[C@@H]3N(Cc4ccccc4)c4ccccc4[C@]23C[C@H]1C(=O)OC -4.13% [at 12.4 µM], C=C1CCN(C(CC(C)C)C(=O)N2CCOCC2)S(=O)(=O)c2ccccc21 (centres undefined) 2.97%, O=C(CSc1nnc(-c2cccc([S+](=O)([O-])N3CCCC3)c2)n1-c1ccccc1)Nc1cccc(C(F)(F)F)c1 6.08%, O=C(Nc1nc(-c2ccco2)c(-c2ccco2)s1)c1ccco1 11.9%, c1ccc2cc(C3=NCCN3)ccc2c1 -6.2%, NC(=O)C1CCN(c2nc(-c3cccc(F)c3)cs2)CC1 16.9%, CC1CCCN(C(=O)c2cc(-c3ccco3)nc3ccccc23)C1 (centres undefined) 17.7%, CO[C@H]1COC(=O)[C@@H](OCc2ccccc2)/C=C\[C@H](C)[C@@H](OC)COC(=O)[C@H](OCc2ccccc2)/C=C\[C@@H]1C 33.1% [at 12.4 µM], Cc1cccc2c3c(ccc12)C1=C(C(=O)C3=O)C(C)CO1 (centres undefined) 9.79%

Potency, inactive:
Cc1nnc(SCC2=C(C(=O)O)N3C(=O)C(NC(=O)Cn4nc(C)c(Cl)c4C)C3SC2)s1 (centres undefined), Nc1ncnc2c1ncn2C1CC(O)C(CO)O1 (centres undefined)

Potency, active:
Oc1ccc(O)c2c(O)cccc12 1.78 µM, COCCNC(=O)Nc1ccc2nc(-c3ccco3)c(-c3ccco3)nc2c1 6.31 µM, Cc1ccc(C(=O)NNC(=O)c2cc3cc4ccccc4nc3s2)cc1 22.4 µM, CSc1nnc(SCc2nc3sc(C(=O)O)c(C)c3c(=O)[nH]2)s1 25.1 µM, O=c1nc2s/c(=C\c3ccco3)c(=O)n2nc1Cc1ccccc1 4.47 µM, c1ccc(CSc2nnc(-c3ccco3)c(-c3ccco3)n2)cc1 10 µM, CN(C(=O)COC(=O)c1cc(-c2ccco2)nc2ccccc12)C1CCS(=O)(=O)C1 (centres undefined) 7.94 µM
